Results published in the supplement of paper PMC11537057.
Where a name gives a salt, the structure may show the parent alone. Hit rate of the full screen: of about 1,700 compounds, about 15 (0.9%) showed activity. What follows is part of a selection rich in actives, with near analogues and random picks from the rest. Values without a mark were called inactive.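 How the source made its calls: active = infection cut by 80% or more with cell growth above 90% in both runs; inactive = the rest.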

The molecules below were run on HSV-1 strain 17 YFP-ICP4 in A549 (assay: HSV-1 infection relative to DMSO (ICP4-YFP per H2B-RFP signal); higher = more viral infection (less antiviral activity), active = hit call of the paper). Conditions: 10 µM; 48 h; MOI: 0.1.
Protocol: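 Selleck FDA-approved library (L1300) screened in duplicate at 10 µM on A549 H2B-mRuby cells in 384-well plates, infected with HSV-1 strain 17 YFP-ICP4 at MOI 0.1 one hour before drug addition. Imaged after 2 days at 37°C. Cell growth (H2B-RFP) and infection (ICP4-YFP) are expressed as % of DMSO-treated wells. Hits: growth >90% and infection <20% of DMSO.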

Structure (SMILES) | HSV-1 infection
O=C(O)CCCC[C@@H]1CCSS1 (racemic) [Thioctic acid] | 66.1%
N=C(N)NCCC[C@@H](NC(=O)[C@@H]1CCCN1C(=O)[C@@H]1CSSCCC(=O)N[C@@H](Cc2ccc(O)cc2)C(=O)N[C@@H](Cc2ccccc2)C(=O)N[C@@H](CCC(N)=O)C(=O)N[C@@H](CC(N)=O)C(=O)N1)C(=O)NCC(N)=O [Desmopressin Acetate] | 103%
NC(=O)CCC(N)C(=O)O (racemic) [DL-Glutamine] | 114%
COc1ccc(Cl)c(Nc2nc3ccccc3nc2NS(=O)(=O)c2cccc(NC(=O)C(C)(C)N)c2)c1 [Pilaralisib (XL147)] | 93.5%
COc1ccc(-c2nc3cc(C4=NNC(=O)CC4C)ccc3[nH]2)cc1 (configuration not stated) [Pimobendan] | 68.5%
CC(=O)[C@@]1(O)CC[C@H]2[C@@H]3CCC4=CC(=O)CCC4=C3[C@@H](c3ccc(N(C)C)cc3)C[C@@]21C [Ulipristal] | 91.8%
CCCN(CCC)C(=O)C1=Cc2ccc(-c3ccc(C(=O)N4CCCC4)cc3)cc2N=C(N)C1 [Motolimod (VTX-2337)] | 82.9%
CN[C@H]1C(=O)N[C@@H]2Cc3ccc(cc3)Oc3cc4cc(c3O[C@@H]3O[C@H](C(=O)O)[C@@H](O)[C@H](O)[C@H]3NC(=O)CCCCCCCCC(C)C)Oc3ccc(cc3Cl)[C@@H](O)[C@@H]3NC(=O)[C@H](NC(=O)[C@@H]4NC(=O)[C@@H](NC2=O)c2cc(cc(O)c2Cl)Oc2cc1ccc2O)c1ccc(O)c(c1)-c1c(O[C@H]2O[C@H](CO)[C@@H](O)[C@H](O)[C@@H]2O)cc(O)cc1[C@@H](C(=O)NCCCN(C)C)NC3=O [Dalbavancin] | 95.9%
CCCCN1CCCC[C@H]1C(=O)Nc1c(C)cccc1C [Levobupivacaine HCl] | 70.8%
COc1ccc([C@H]2CNC(=O)C2)cc1OC1CCCC1 [S- (+)-Rolipram] | 97.4%
CC(C)C[C@H](N)C(=O)O [L-Leucine] | 100%
COC(=O)c1ccccc1O [Methyl salicylate] | 81.4%
CCCCC(=O)N(Cc1ccc(-c2ccccc2-c2nn[nH]n2)cc1)C(C(=O)O)C(C)C.CCOC(=O)C(C)CC(Cc1ccc(-c2ccccc2)cc1)NC(=O)CCC(=O)O (configuration not stated) [Sacubitril/valsartan (LCZ696)] | 116%
FC(F)(F)c1ccc(CNc2ccc(Cc3c[nH]c4ncc(Cl)cc34)cn2)cn1 [Pexidartinib (PLX3397)] | 102%
Cc1ccccc1N1CCN(CCc2nnc3n2CCCC3)CC1 [Dapiprazole Hydrochloride] | 135%
CC(C)C[C@H](NC(=O)CNC(=O)c1cc(Cl)ccc1Cl)B1OC(=O)C(CC(=O)O)(CC(=O)O)O1 [Ixazomib Citrate (MLN9708)] | 80.4%
CCNC(=O)[C@@H]1CCCN1C(=O)[C@H](CCCNC(=N)N)NC(=O)[C@H](CC(C)C)NC(=O)[C@@H](CC(C)C)NC(=O)[C@H](Cc1ccc(O)cc1)NC(=O)[C@H](CO)NC(=O)[C@H](Cc1c[nH]c2ccccc12)NC(=O)[C@H](Cc1c[nH]cn1)NC(=O)[C@@H]1CCC(=O)N1 [Leuprolide Acetate] | 113%
CCNC(=O)[C@@H]1CCCN1C(=O)[C@H](CCCNC(=N)N)NC(=O)[C@H](CC(C)C)NC(=O)[C@@H](CC(C)C)NC(=O)[C@H](Cc1ccc(O)cc1)NC(=O)[C@H](CO)NC(=O)[C@H](Cc1c[nH]c2ccccc12)NC(=O)[C@H](Cc1c[nH]cn1)NC(=O)[C@@H]1CCC(=O)N1 [Leuprorelin Acetate] | 105%
O=C(O)c1ccc(-n2nc(-c3ccccc3O)nc2-c2ccccc2O)cc1 [Deferasirox] | 79.8%
CC(C)(C)NC(=O)N[C@H](C(=O)N1C[C@H]2[C@@H]([C@H]1C(=O)NC(CC1CCC1)C(=O)C(N)=O)C2(C)C)C(C)(C)C (some centres not stated) [Boceprevir] | 110%
COc1c(C)c2c(c(O)c1C/C=C(\C)CCC(=O)O)C(=O)OC2 [Mycophenolic acid] | 14.4% (active)
C[C@H](Oc1ccc(S(C)(=O)=O)cc1C(=O)N1CCN(c2ncc(C(F)(F)F)cc2F)CC1)C(F)(F)F [Bitopertin] | 92.8%
CCCCCCCCOc1ccccc1C(=O)Nc1ccc(C(=O)OCC[N+](C)(CC)CC)cc1 [Otilonium Bromide] | 60.5%
OC[C@@H](O)CN1CCN(c2ccccc2)CC1 [Levodropropizine] | 64.9%

Structure (SMILES) | HSV-1 infection
CC(C)Nc1cc(-c2c[nH]c(C(=O)N[C@H](CO)c3cccc(Cl)c3)c2)c(Cl)cn1 | 69.3%
O=C(Cn1ccnc1[N+](=O)[O-])NCc1ccccc1 [Benznidazole] | 115%
CC(C)C[C@H](NC(=O)CNC(=O)c1cc(Cl)ccc1Cl)B(O)O [Ixazomib (MLN2238)] | 77.3%
N[C@@H]1CN(c2c(F)cc3c(=O)c(C(=O)O)cn([C@@H]4C[C@@H]4F)c3c2Cl)CC12CC2 [Sitafloxacin Hydrate] | 111%
O=C([O-])[O-].[Na+].[Na+] [Sodium carbonate] | 88%
NC(=O)c1nc(F)cnc1O [Favipiravir (T-705)] | 102%
O=C1/C(=C2\Nc3ccccc3C2=O)Nc2ccccc21 [Indigo] | 105%
C=CCN1CCCC1CNC(=O)c1cc2nn[nH]c2cc1OC (configuration not stated) [Alizapride HCl] | 55.1%
CNC(=O)[C@H](Cc1ccccc1)NC(=O)[C@H](CC(C)C)[C@H](CSc1cccs1)C(=O)NO [Batimastat (BB-94)] | 45.6%
CCOC(=O)[C@@H](N)Cc1ccc(-c2cc(O[C@H](c3ccc(Cl)cc3-n3ccc(C)n3)C(F)(F)F)nc(N)n2)cc1 [Telotristat Etiprate (LX 1606 Hippurate)] | 80.1%
CO/N=C(\C(=O)N[C@@H]1C(=O)N2C(C(=O)[O-])=C(C[N+]3(C)CCCC3)CS[C@H]12)c1csc(N)n1 [Cefepime Dihydrochloride Monohydrate] | 98%
CCCc1nc(C(C)(C)O)c(C(=O)O)n1Cc1ccc(-c2ccccc2-c2nnn[nH]2)cc1 [Olmesartan] | 114%
C[C@H](Nc1ncnc2nc[nH]c12)c1cc2cccc(Cl)c2c(=O)n1-c1ccccc1 [Duvelisib (IPI-145, INK1197)] | 69.2%
CSCC[C@H](NC(=O)[C@H](CC(C)C)NC(=O)[C@H](Cc1c[nH]c2ccccc12)NC(=O)[C@H](CCC(N)=O)NC(=O)[C@@H](NC(=O)[C@H](Cc1ccccc1)NC(=O)[C@H](CC(=O)O)NC(=O)[C@H](CCC(N)=O)NC(=O)[C@H](C)NC(=O)[C@H](CCCNC(=N)N)NC(=O)[C@H](CCCNC(=N)N)NC(=O)[C@H](CO)NC(=O)[C@H](CC(=O)O)NC(=O)[C@H](CC(C)C)NC(=O)[C@H](Cc1ccc(O)cc1)NC(=O)[C@H](CCCCN)NC(=O)[C@H](CO)NC(=O)[C@H](Cc1ccc(O)cc1)NC(=O)[C@H](CC(=O)O)NC(=O)[C@H](CO)NC(=O)[C@@H](NC(=O)[C@H](Cc1ccccc1)NC(=O)[C@@H](NC(=O)CNC(=O)[C@H](CCC(N)=O)NC(=O)[C@H](CO)NC(=O)[C@@H](N)Cc1cnc[nH]1)[C@@H](C)O)[C@@H](C)O)C(C)C)C(=O)N[C@@H](CC(N)=O)C(=O)N[C@H](C(=O)O)[C@@H](C)O [Glucagon HCl] | 99.3%
COc1cc(CNC(=O)CCCCC=CC(C)C)ccc1O [Capsaicin(Vanilloid)] | 86.2%
CC1(C)CCC(CN2CCN(c3ccc(C(=O)NS(=O)(=O)c4ccc(NCC5CCOCC5)c([N+](=O)[O-])c4)c(Oc4cnc5[nH]ccc5c4)c3)CC2)=C(c2ccc(Cl)cc2)C1 [Venetoclax (ABT-199, GDC-0199)] | 96%
CC(O)c1ccc(S(=O)(=O)NC(=O)NC2CCCCC2)cc1 (configuration not stated) [Hydroxyhexamide] | 94.9%
COc1ccc2c(O[C@@H]3C[C@H]4C(=O)N[C@]5(C(=O)NS(=O)(=O)C6CC6)C[C@H]5/C=C\CCCCN(C)C(=O)[C@@H]4C3)cc(-c3nc(C(C)C)cs3)nc2c1C [Simeprevir] | 84.7%
COc1cc(C(=O)O)ccc1NC(=O)[C@@H]1N[C@@H](CC(C)(C)C)[C@](C#N)(c2ccc(Cl)cc2F)[C@H]1c1cccc(Cl)c1F [Idasanutlin (RG-7388)] | 101%
O=c1[nH]c2ccccc2n1CCN1CCN(c2cccc(C(F)(F)F)c2)CC1 [Flibanserin] | 89.9%
CC(C)(Oc1ccc(Cl)cc1)C(=O)OCCOC(=O)c1cccnc1 [Etofibrate] | 109%
NCCCC[C@H](NC(=O)[C@@H]1CCCN1C(=O)[C@@H]1CSSC[C@H](NC(=O)CNC(=O)CNC(=O)CN)C(=O)N[C@@H](Cc2ccc(O)cc2)C(=O)N[C@@H](Cc2ccccc2)C(=O)N[C@@H](CCC(N)=O)C(=O)N[C@@H](CC(N)=O)C(=O)N1)C(=O)NCC(N)=O [Terlipressin Acetate] | 110%
CCOc1ccc(Cc2cc([C@@H]3O[C@H](SC)[C@@H](O)[C@H](O)[C@H]3O)ccc2Cl)cc1 [Sotagliflozin (LX4211)] | 111%
